“And” between values parts separate entries of the source, which are not always exact repeats. Identical values can stand only once. Results filed as inconclusive are left out. The source made the active and inactive calls. Calls follow the shape of the dose curve; as a rule, active = well fitted curve in the direction sought with a large enough effect; inconclusive = small, poorly fitted or top-dose-only effect, or another doubt; inactive = no such curve, though single readings can be large; an effect the other way counts as inactive or inconclusive.
Key:
[1] = tested on: CRL-7250; experiment: Cytotoxic Profiling of Annotated Libraries Using Quantitative High-Throughput Screening (AID 1296008); settings: Five cell lines viability, CellTiter-Glo ATP luminescence, 48-72 h; max response: active compounds read low; also: nearly all actives have a fitted effect of over 60% in size; as to max response: % is scaled to controls: 0 for no effect and ±100 for the full control effect
Outline: (§1)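 Compounds were pin-transferred onto cells and incubated 48 or 72 hr at 37 degree Celsius, 95% humidity. CellTiter-Glo was added, plates sat 10 min at room temperature, then ATP-coupled luminescence was imaged as the viability read-out.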

[2] = tested on: HEK293; experiment: as above; settings: Five cell lines viability, CellTiter-Glo ATP luminescence, 48-72 h; max response: active compounds read low
Outline: as §1

[3] = tested on: HaCat; experiment: as above; settings: Five cell lines viability, CellTiter-Glo ATP luminescence, 48-72 h; max response: active compounds read low
Outline: as §1

[4] = tested on: KB-3-1; experiment: as above; settings: Five cell lines viability, CellTiter-Glo ATP luminescence, 48-72 h; max response: active compounds read low
Outline: as §1

[5] = tested on: NIH3T3; experiment: as above; settings: Five cell lines viability, CellTiter-Glo ATP luminescence, 48-72 h; max response: active compounds read low
Outline: as §1

[6] = tested on: HACAT; experiment: qHTS assay to identify novel small-molecules to repurpose for Merkel cell carcinoma treatment (AID 1296009); settings: MCC and control cell lines, CellTiter-Glo viability, 72 h; at 44.8 µM (top of the series) unless noted; also: nearly all actives have a fitted effect of over 60% in size
Outline: (§2)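 qHTS format: cells treated with library compounds in DMSO across 8 (NPC) or 11 (MIPE) concentrations. Readout after 72 hr at 37 degree celsius was CellTiter-Glo luminescence.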

[7] = tested on: HEK293T; experiment: as above; settings: MCC and control cell lines, CellTiter-Glo viability, 72 h; series mostly up to 44.8 µM
Outline: as §2

[8] = tested on: C33A; experiment: Primary qHTS to identify gynecologic anti-cancer compounds using libraries of approved drugs and bioactive compounds (AID 1345084); settings: Gynecologic cancer cell panel viability, ATPlite luminescence, 48 h; series mostly up to 57.5 µM; also: % is scaled to controls: 0 for no effect and ±100 for the full control effect; nearly all actives have a fitted effect of over 55% in size
Outline: (§3)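 In this quantitative HTS, cell killing is estimated from loss of ATP-dependent luciferase light. Cells see five compound concentrations over a 48 h exposure.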

[9] = tested on: CAOV3; experiment: as above; settings: Gynecologic cancer cell panel viability, ATPlite luminescence, 48 h; series mostly up to 57.5 µM
Outline: as §3

[10] = tested on: CASKI; experiment: as above; settings: Gynecologic cancer cell panel viability, ATPlite luminescence, 48 h; series mostly up to 57.5 µM
Outline: as §3

[11] = tested on: Es-2; experiment: as above; settings: Gynecologic cancer cell panel viability, ATPlite luminescence, 48 h; series mostly up to 57.5 µM
Outline: as §3

[12] = tested on: HeLa; experiment: as above; settings: Gynecologic cancer cell panel viability, ATPlite luminescence, 48 h; series mostly up to 57.5 µM
Outline: as §3

COC(=O)CC[C@@H](C)[C@H]1CC[C@H]2[C@@H]3CC(=O)[C@H]4C[C@H](OC(C)=O)CC[C@]4(C)[C@H]3CC[C@]12C
inactive: max response [1] -2.01% | outcome [2] | outcome [3] | outcome [4] | max response [5] -0.377% | outcome [6] | Potency [7] | Potency [8] | Potency [9] | Potency [10] | Potency [11] | Potency [12]

CC(C)(O)/C=C1/C(=O)C(C)(C)C(=O)C(C)(C)C1(O)O[C@@H]1O[C@H](COC(=O)c2cc(O)c(O)c(O)c2)[C@@H](O)[C@H](O)[C@H]1O (some centres undefined)
inactive: max response [1] -11.2% | outcome [2] | outcome [3] | outcome [4] | max response [5] 4.71% | outcome [6] inactive [at 17.4 µM] | Potency [7] | Potency [8] | Potency [9] | Potency [10] | Potency [11] | Potency [12]

CCCCN(CCCC)C(=O)CN1C[C@H](c2ccc3c(c2)OCO3)[C@@H](C(=O)O)[C@@H]1c1ccc(OC)cc1
inactive: max response [1] -2.69% | outcome [2] | outcome [3] | outcome [4] | max response [5] 2.42% and 5% | outcome [6] | Potency [7] | Potency [8] | Potency [9] | Potency [10] | Potency [11] | Potency [12]

COC(=O)C1=CO[C@@H](O[C@@H]2O[C@H](COC(=O)/C=C/c3cc(OC)c(O)c(OC)c3)[C@@H](O)[C@H](O)[C@H]2O)[C@@H]2C(CO)=CC[C@H]12
inactive: max response [1] -6.59% | outcome [2] | outcome [3] | max response [4] 1.62% | max response [5] 0.53% | outcome [6] inactive [at 17.4 µM] | Potency [7] | Potency [8] | Potency [9] | Potency [10] | Potency [11] | Potency [12]

O=c1ccn(C2OC(CO)C(O)C2O)c(=O)[nH]1 (centres undefined)
inactive: outcome [1] | outcome [2] | outcome [3] | outcome [4] | max response [5] 1.59% | outcome [6] | Potency [7] | Potency [8] | Potency [9] | Potency [10] | Potency [11] | Potency [12]

CC1=C(C)C(=O)OC(C(C)C2C(O)CC3C4C5OC5C5(O)CC(OC6OC(CO)C(O)C(O)C6O)CC(O)C5(C)C4CCC32C)C1 (centres undefined)
inactive: outcome [1] | outcome [2] | outcome [3] | max response [4] 0.502% | max response [5] -0.676% | outcome [6] inactive [at 17.4 µM] | Potency [7] | Potency [8] | Potency [9] | Potency [10] | Potency [11] | Potency [12]

C=C1C2(CCC(=O)OC2(C)C)CC(OC(=O)/C(C)=C/C)C2(C)C13OC14C(=O)OC(C)(C(=O)C12C(=O)OC4C)C3OC(C)=O (centres undefined)
inactive: outcome [1] | outcome [2] | outcome [3] | max response [4] 6.83% | max response [5] 4.63% | outcome [6] inactive [at 17.4 µM] | Potency [7] | Potency [8] | Potency [9] | Potency [10] | Potency [11] | Potency [12]

COc1cc(C)c(C(=O)O[C@H]2[C@@H](O)[C@H](n3ccc(=O)[nH]c3=O)O[C@@H]2CO)c(OC)c1
inactive: max response [1] -3.82% | outcome [2] | outcome [3] | max response [4] -4.86% | max response [5] -2.57% | outcome [6] inactive [at 17.4 µM] | Potency [7] | Potency [8] | Potency [9] | Potency [10] | Potency [11] | Potency [12]

CC1CCC2(NC1)OC1C(=O)C3C4CCC5CC(O[C@@H]6O[C@H](CO)[C@@H](O)[C@H](O)[C@H]6O[C@@H]6O[C@@H](C)[C@H](O)[C@@H](O)[C@H]6O)CCC5(C)C4CCC3(C)C1C2C (some centres undefined)
inactive: outcome [1] | outcome [2] | outcome [3] | max response [4] -4.49% | max response [5] -2.88% | outcome [6] inactive [at 17.4 µM] | Potency [7] | Potency [8] | Potency [9] | Potency [10] | Potency [11] | Potency [12]

C=C1[C@H]2[C@H](O[C@@H]3O[C@H](COC(=O)/C=C/c4cc(OC)c(O)c(OC)c4)[C@@H](O)[C@H](O)[C@H]3O)OC=C(C(=O)O)[C@H]2C[C@@H]1O
inactive: outcome [1] | outcome [2] | outcome [3] | outcome [4] | max response [5] 4.54% | outcome [6] inactive [at 17.4 µM] | Potency [7] | Potency [8] | Potency [9] | Potency [10] | Potency [11] | Potency [12]

CC(=O)N(O)CCCCCN1C(=O)CCC1=O
inactive: outcome [1] | outcome [2] | outcome [3] | max response [4] 2.57% | outcome [5] | outcome [6] | Potency [7] | Potency [8] | Potency [9] | Potency [10] | Potency [11] | Potency [12]

CC1(C)CC[C@]2(C(=O)O)CC[C@]3(C)C(=CCC4[C@@]5(C)CCC(O[C@@H]6OC[C@H](O)[C@H](O)[C@H]6O[C@@H]6O[C@H](CO)[C@@H](O)[C@H](O)[C@H]6O)[C@@](C)(CO)C5CC[C@]43C)[C@@H]2C1 (some centres undefined)
inactive: max response [1] -0.0042% | outcome [2] | outcome [3] | max response [4] 4.54% | max response [5] 2.38% | outcome [6] inactive [at 17.4 µM] | Potency [7] | Potency [8] | Potency [9] | Potency [10] | Potency [11] | Potency [12]
